In the library only some 10% were active in any assay of this set; here they are far more common.
G9a inh: qHTS Assay for Inhibitors of Histone Lysine Methyltransferase G9a | 350,000 tested, 8.8% active | Potency, µM (titrated, usually from 102 µM), without a hit: at the highest dose activity, negative = inhibition, actives largely listed as inhibitors | G9a H3K9 monomethylation, AlphaScreen, 2 h | Histone-lysine N-methyltransferase EHMT2 (Homo sapiens), Q96KQ7; note: potency is the fitted concentration of half-maximal effect; % is set by controls: 0 for no effect and ±100 for the full control effect; nearly all actives have a fitted effect of over 75% in size
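Signal arises when biotinylated H3K9 peptide, once monomethylated, bridges streptavidin donor and antibody-captured acceptor beads. Enzyme at 20 nM was preincubated 15 min with test compounds; peptide 500 nM and SAM 20 uM then reacted for 2 h.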
HP1b chromo inh: HTS for Inhibitors of HP1-beta Chromodomain Interactions with Methylated Histone Tails | Chromobox protein homolog 1 (Homo sapiens), P83916 | Potency, µM (top dose mostly 114 µM), for inactives: at the top dose activity change, negative = inhibition, usual class: inhibitors | 390,000 tested, 0.56% active | AlphaScreen HP1-beta / biotin-H3K9me3 peptide binding; note: potency is the fitted concentration of half-maximal effect; nearly all actives have a fitted effect of over 70% in size
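AlphaScreen: HP1-beta (50 nM) preformed 30 min with biotin-H3(1-18)K9me3 peptide (50 nM) in PBS pH 7.4, 0.01% Tween-20. Compound added for 30 min at RT, then streptavidin donor/nickel chelate acceptor beads (10 ug/mL) for 30 min.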
CtBP-E1A inh: qHTS Assay for Inhibitors of the CtBP/E1A Interaction. CtBP / adenovirus E1A interaction (AlphaScreen). AID 651724, 2012. activity change, % (concentration not given with the values). AlphaScreen GST-E1A/His-CtBP binding, 1536-well; hits give low values. 340,000 tested, 0.49% active; in the data active = activity change below about -65%; inconclusive = mostly about -30% to -63%; note: % is set by controls: 0 for no effect and ±100 for the full control effect
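AlphaScreen with 125 nM GST-E1A and 125 nM His-CtBP (5X stocks) in Tris pH 8.0, 300 mM NaCl, BSA, Tween 20, TCEP. Compounds preincubated 2 h at 37 deg C, then glutathione donor/nickel acceptor beads added for 1 h at 37 deg C in dark.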
JMJD2A Tudor: qHTS Assay for Inhibitors of JMJD2A-Tudor Domain. Lysine-specific demethylase 4A (Homo sapiens), O75164. AlphaScreen JMJD2A-Tudor / H3K4me3 peptide binding. Potency, µM (top dose mostly 114 µM), for inactives: at the highest dose activity change, negative = inhibition, hits mostly inhibitors. 390,000 tested, 4.4% active; note: potency is the fitted concentration of half-maximal effect; % is set by controls: 0 for no effect and ±100 for the full control effect; nearly all actives have a fitted effect of over 50% in size
BAZ2B inh: qHTS Assay for Inhibitors of BAZ2B | AlphaScreen BAZ2B-H3K14Ac peptide displacement | Potency, µM (highest dose often 114 µM), inactives show at the top dose activity change, negative = inhibition, hits mostly inhibitors | 360,000 tested, 4.4% active | AID 504333, 2011; note: potency is the fitted concentration of half-maximal effect; % is set by controls: 0 for no effect and ±100 for the full control effect; nearly all actives have a fitted effect of over 60% in size
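Multi-concentration screen (max 110 uM) measuring displacement of acetylated histone H3 peptide from BAZ2B by AlphaScreen, using 50 nM protein, 50 nM peptide and 10 ug/mL streptavidin donor plus Ni-chelate acceptor beads.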
Six1-Eya2 blk: qHTS Assay for Inhibitors of the Six1/Eya2 Interaction. AlphaScreen GST-Six1/His-Eya2 binding, biochemical; hits give low values. activity change, % (no concentration beside the values). 360,000 tested, 0.56% active; in the data active = activity change below about -65%; inconclusive = mostly about -30% to -63%; note: % is set by controls: 0 for no effect and ±100 for the full control effect
Target sequence (O00167 whole entry, looked up): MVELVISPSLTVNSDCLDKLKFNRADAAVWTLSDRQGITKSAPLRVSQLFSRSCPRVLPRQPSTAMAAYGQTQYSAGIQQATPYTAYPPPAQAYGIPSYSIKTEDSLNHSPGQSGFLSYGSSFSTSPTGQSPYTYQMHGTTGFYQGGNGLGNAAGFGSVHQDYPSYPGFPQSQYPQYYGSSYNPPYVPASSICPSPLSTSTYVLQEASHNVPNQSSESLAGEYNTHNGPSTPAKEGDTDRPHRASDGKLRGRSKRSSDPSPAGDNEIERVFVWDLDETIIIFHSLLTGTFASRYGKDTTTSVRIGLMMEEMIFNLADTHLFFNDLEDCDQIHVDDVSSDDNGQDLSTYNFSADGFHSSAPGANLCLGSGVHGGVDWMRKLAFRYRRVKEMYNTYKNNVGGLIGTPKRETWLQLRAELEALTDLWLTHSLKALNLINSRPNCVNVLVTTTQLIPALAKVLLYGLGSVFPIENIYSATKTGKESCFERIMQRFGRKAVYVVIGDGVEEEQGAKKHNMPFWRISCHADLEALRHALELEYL
Target sequence (Q15475 whole entry, looked up): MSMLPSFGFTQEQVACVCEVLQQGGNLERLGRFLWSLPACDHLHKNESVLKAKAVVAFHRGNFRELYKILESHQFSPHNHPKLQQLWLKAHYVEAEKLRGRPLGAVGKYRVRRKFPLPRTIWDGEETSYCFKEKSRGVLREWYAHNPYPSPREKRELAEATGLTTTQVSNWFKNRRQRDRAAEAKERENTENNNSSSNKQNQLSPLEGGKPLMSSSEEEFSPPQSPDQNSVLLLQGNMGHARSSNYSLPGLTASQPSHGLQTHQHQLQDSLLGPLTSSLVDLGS
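Six1/Eya2 binding was read as AlphaScreen signal after compounds were pinned into GST-Six1 plus His-tagged Eya2 (5X stock 250/500 nM) in pH 8.0 Tris/NaCl/TCEP buffer, beads added, then incubated 1 h, 37 C, dark.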
Active calls of the source: *; ? = inconclusive; · = no result given; [ ] = another dose, or the depositor's remark. Unless noted, calls come from the whole dose curve; as a rule, active = well fitted inhibition curve with a large enough effect; inconclusive = small, poorly fitted or top-dose-only effect; inactive = no such curve, though single readings can be large or run the other way.

SMILES | G9a inh | HP1b chromo inh | CtBP-E1A inh | JMJD2A Tudor | BAZ2B inh | Six1-Eya2 blk
O=C(O)C1CC=CC2CCN(C3CC3)C(=O)C21 (configuration not stated) | · | 35% | · | -21% | · | ·
CC(=O)N1CCC(=NNc2ncc(C(F)(F)F)cc2Cl)CC1 | -18% | 33% | -9 | -22%[57.1 µM] | 35µM* | -17
COc1ccc(CNC(=O)CSCc2cnn(-c3ccccc3)c2-n2cccc2)cc1 | 32µM* | 2% | -1 | -10% | -4% | -3
Cc1cc2oc(C(=O)Nc3sc4c(c3C(=O)NCc3ccccc3)CCCC4)cc(=O)c2cc1C | -5%[59 µM] | 9% | · | -14% | -1% | ·
O=C(Nc1cc2c3c(c1)CC(=O)N3CCC2)c1ccco1 | 35µM* | -3% | -10 | -15% | -19% | -10
Cn1c2cc(S(C)=O)sc2c2cnn(Cc3cccc(N)c3)c(=O)c21 (configuration not stated) | · | · | · | -23% | · | ·
O=c1ccn(C2OC(COP(=O)(O)OC3C(CO)OC(n4ccc(=O)[nH]c4=O)C3O)C(O)C2O)c(=O)[nH]1 (configuration not stated) | -5%[12.7 µM] | · | · | · | · | ·
Cc1sc2nc(CSc3nnc(Cc4cccs4)n3C3CCCCC3)[nH]c(=O)c2c1C | 45µM* | 37% | 0 | -21% | 12% | 1
COc1ccccc1NC(=O)c1nc(S(=O)(=O)Cc2ccccc2)ncc1Cl | 18µM* | 7%[57 µM] | 2 | -11% | -28% | 4
COc1ccccc1N1CCN(C(=O)c2cc(C(=O)N3CCN(c4ccccc4OC)CC3)cc([N+](=O)[O-])c2)CC1 | · | 18% | · | -11% | ? | -4
COc1cc(C(=O)NC(=S)N2CCN(C)CC2)cc(OC)c1OC | · | 4%[57 µM] | 5 | -3% | · | -2
Cc1ccc(S(=O)(=O)CCc2nnc(NC(=O)c3ccccn3)s2)cc1 | 12% | 47% | -92* | 11µM* | 3.2µM* | -90*
Cc1c(Cl)cccc1Nc1nc(NCCO)c2ccccc2n1 | 79µM* | 16% | -4 | -15% | -16% | 1
CCc1nnc(NC(=O)c2csc3c2CCC(C)C3)s1 (configuration not stated) | 11% | · | · | · | -14% | ·
C=CCn1c(-c2ccc(OC)c(OC)c2)n[nH]c1=S | -13%[59 µM] | 14% | -2 | 25µM* | -8% | 2
O=C1NN(c2ccccc2)C(=O)C1=Cc1ccccc1 | · | · | -2 | · | · | -1
CC(=O)c1c(O)c2cccc3c2n(c1=O)CCC3 | 14% | 56% | · | -10% | -4% | -1
CCCOc1ccccc1NC(=O)/C=C/C(N)=O | 35µM* | 15% | 4 | -5% | 9% | 7
CCCCc1nc2ccccc2c(NC(=O)CN(CC)CC)c1CCC | 32µM* | ? | -1 | 28µM* | 56µM* | -2
O=C(O)c1ccc(N=Nc2c(O)[nH]c3ccccc23)cc1 | · | 8% | -7 | -33% | ? | -16
COC(=O)Nc1ccc(S(=O)(=O)N2CCC(C(=O)N3CCC(C)CC3)CC2)cc1 | 11% | -3% | -5 | 11µM* | -8% | -1
COc1cccc(C(=O)N2CCC(N3CCN(Cc4ccc(F)cc4)C(=O)C3=O)CC2)c1 | 5%[59 µM] | 9% | · | -12% | 1% | ·
Cc1c(C(=O)Nc2ccc(Nc3ccccc3)cc2)cccc1[N+](=O)[O-] | 40µM* | -21% | · | ? | ? | -1
CCc1c(C)nc2[nH]nc(NC(=O)C(F)(F)F)n2c1=O | 16µM* | -14% | 0 | 89µM* | ? | 3
O=C(COC(=O)/C=C/c1cccc(Cl)c1)Nc1cccc(S(=O)(=O)NC2=NCCC2)c1 | 23%[12.7 µM] | 4% | -80* | -30% | -11% | -15
SMILES | G9a inh | HP1b chromo inh | CtBP-E1A inh | JMJD2A Tudor | BAZ2B inh | Six1-Eya2 blk
O=C(N/N=C1/C(=O)c2cccc3cccc1c23)c1ccc(Cl)cc1 | ? | -9% | -6 | 35µM* | 50µM* | -16
COc1ccc(NC(=O)c2sc3nc(C)c(C(=O)Nc4ccc(C)cc4C)c(-c4sccc4C)c3c2N)cc1 | 4%[59 µM] | 23% | · | -14% | 0% | ·
CCCCOC(=O)c1c(N)n(-c2ccc(OC)cc2OC)c2nc3ccccc3nc12 | -2%[59 µM] | 38% | · | 4% | 4% | ·
NC(=O)COc1ccc2oc(-c3ccccc3)cc(=O)c2c1 | 50µM* | 7% | 3 | -3% | · | -14
CCOc1cc2c3c(c1)C1(Nc4ccccc4S1)C(=O)N3C(C)(C)CC2C (configuration not stated) | ? | ? | ? | 35µM* | 28µM* | ?
CCOC(=O)CC(NS(=O)(=O)c1ccc2[nH]cc(C(=O)O)c(=O)c2c1)c1ccc(OCC)c(OC)c1 (configuration not stated) | 10µM* | 50µM* | 4 | 22µM* | 28µM* | -9
COc1cc(C2NC(=S)NC(O)(C(F)(F)F)C2C(=O)c2cccs2)cc(OC)c1O (configuration not stated) | 79µM* | 40% | 0 | -8% | -2% | 22
Clc1cccc(Cl)c1C1Nc2cccc3cccc(c23)N1 | 16µM* | ? | -7 | 45µM* | 25µM* | -20
CN(/N=C/c1ccncc1)C1=NS(=O)(=O)c2ccccc21 | ? | 33% | -86* | -18% | 2%[57.1 µM] | -88*
Cc1nc(C)c(-c2ccc(SCC(=O)Nc3cccc(F)c3)nn2)s1 | 22µM* | 38% | -2 | ? | -16% | -2
Cc1ccc(C)c(NC(=O)Cn2cc(S(=O)(=O)Cc3cccc(Cl)c3)c3ccccc32)c1 | 5%[59 µM] | 19% | · | -5% | 0% | ·
CN1CCc2[nH]c3ccc(Cl)cc3c2C1 | · | 15%[57 µM] | · | -11%[57.1 µM] | · | ·
COc1ccc(-c2cc3nc(C)c(CCC(=O)NC4CCCCC4)c(C)n3n2)c(OC)c1 | 1%[59 µM] | 39% | · | -2% | -9% | ·
CCOC(=O)c1c(-c2ccccc2)csc1NC(=O)c1cc(-c2ccc(C)c(F)c2)on1 | -9%[59 µM] | 29% | · | -18% | -11% | ·
CCc1ccc2[nH]c(=O)c(CN(CCCN3CCOCC3)C(=O)Nc3ccc(F)cc3)cc2c1 | -38%[2.33 µM] | 2% | -4 | -22% | -3% | -5
CC(SC(=S)N1CCOCC1)C(=O)O (configuration not stated) | -1%[12.7 µM] | 15% | 4 | -21% | 25µM* | 11
Cc1ccc(OCc2cc(=O)n3cc(C)sc3n2)c(NC(=O)c2ccco2)c1 | 6%[59 µM] | 24%[57 µM] | · | ? | 6% | ·
CC1CN(CCOc2ccc(Cl)cc2Cl)CC(C)O1 (configuration not stated) | ? | ? | 2 | 8.9µM* | -37% | 1
CCCn1nnnc1NCc1cc(Br)ccc1OC | 1% | 35% | 3 | 0% | -37% | -1
Cc1ccc(Nc2nnns2)cc1 | 5.6µM* | ? | -2 | -23% | -37% | 12

Screening results (PubChem BioAssay)
